# Results: PubChem BioAssay (NCI)
# The panel holds about 83,000 compounds, 20% with a hit somewhere; the sample as a whole holds those more often.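 Testing used 96-well plates and a 48-hour single-concentration exposure. Example: -40 means 40% of the starting cells died.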 Unmarked numbers belong to inactive results. Calls of active or inactive are those of the source. The calls were made as follows: active = growth percent below 10; inactive = the rest.
# Key:
# Assay in all cases: NCI-60 one-dose screen, 48 h (100 = growth as untreated, 0 = no growth, -100 = all killed)
# Settings in all cases: 10 µM unless noted
# [1] = system: SK-MEL-2 melanoma
# [2] = system: EKVX NSCLC
# [3] = system: SN12C renal
# [4] = system: UO-31 renal
# [5] = system: TK-10 renal
# [6] = system: ACHN renal
# [7] = system: CAKI-1 renal
# [8] = system: A498 renal
# [9] = system: CCRF-CEM leukemia
# [10] = system: MOLT-4 leukemia
Structure (SMILES),growth [1],growth [2],growth [3],growth [4],growth [5],growth [6],growth [7],growth [8],growth [9],growth [10]
Cc1ccccc1C1CC(=O)c2ccccc2C1C (stereo not given),120%,101%,99.1%,82.1%,105%,108%,106%,88.5%,95.2%,93.5%
COc1cc(C2CC(c3ccc(Cl)cc3)=NN2C(C)=O)ccc1Oc1nc2c(c(=O)n(C)c(=O)n2C)n1C (stereo not given),105%,83.6%,50.3%,76.3%,110%,87.2%,81.5%,77.4%,80.5%,62.6%
O=C(NCCN1CCCCC1)n1cc(-c2ccncc2)c(-c2ccc(Cl)c(O)c2)n1,60.8%,114%,81.6%,55.4%,79.4%,57.4%,109%,114%,87%,88.2%
CCCCCCCCCCCCNC(=O)N[C@H](C(=O)N[C@H]1/C=C/CCNC(=O)/C=C/[C@H](C)NC1=O)C(C)C,8.32% (active),25%,-42.4% (active),36.7%,8.32% (active),16.6%,35.8%,-55.3% (active),-5.12% (active),-29% (active)
COc1ccc(C2=NNC(c3ccc(Oc4nc5c(c(=O)n(C)c(=O)n5C)n4C)c(OC)c3)C2)cc1 (stereo not given),99.4%,97.7%,85.2%,81.2%,107%,93.7%,102%,91.9%,82.8%,76%
CC(C)[C@@H]1C=C2CC[C@H]3[C@](C)(CN)CCC[C@]3(C)[C@H]2CC1,81.7%,65.6%,93%,68.3%,90.8%,80.5%,78.7%,66.6%,71%,49.4%
COc1cc(OC)c(Cl)cc1N,116%,118%,93.1%,91.3%,105%,101%,91.6%,90.9%,97.3%,108%
Oc1c(C(Nc2cccc3ccccc23)c2ccccc2)ccc2cccnc12 (stereo not given),0.608% (active),31%,38.9%,20.4%,46%,22.1%,12.7%,36.7%,13.2%,-11.9% (active)
CC(=O)Oc1ccccc1C(=O)Nc1ncc([N+](=O)[O-])s1,-30.1% (active),34.7%,15.4%,16.2%,19.4%,55.8%,10.7%,-40.2% (active),13.9%,-9.45% (active)
CCN(CC)CCCC(C)Nc1ccnc2ccc(Oc3ccccc3)cc12 (stereo not given),112%,85.5%,79.1%,68.5%,93.5%,67.1%,79%,48.4%,72.5%,62.6%
Cc1ccc(C(CN(C)C)C(=O)c2ccccc2)cc1 (stereo not given),49.7%,68.7%,36.4%,53.5%,44.8%,-2.93% (active),52.4%,60.6%,-9.16% (active),-9.61% (active)
CCN(CC)c1ccc2c(cc1=O)[C@@H](NC(C)=O)CCc1cc(OC)c(OC)c(OC)c1-2,4.73% (active),44.6%,32.9%,58.3%,30.8%,30.3%,64.3%,-15.9% (active),9.47% (active),2.09% (active)
CC(=O)C1CCC2C3CC(C)=C4CC(O)CCC4(C)C3CCC12C (stereo not given),94.8%,79.5%,99.2%,87.7%,110%,94.8%,97.4%,113%,92.4%,80%
O=C(Nc1cccc(N=Cc2c(O)ccc3ccccc23)c1)c1ccccc1,87.9%,93.8%,99%,65.9%,92.4%,96.3%,84.7%,103%,90.8%,147%
COc1ccc(/C=C/c2nc3ccccc3c(=O)n2-c2ccc(C#Cc3ccc(C(C)(C)C)cc3)cc2C)c(OC)c1,104%,85.1%,89.6%,79.5%,101%,105%,76.9%,110%,75.8%,76.5%
CCOC(=O)C1C(=O)C=C(c2cc(OC)c(OC)c(OC)c2)CC1c1sc(N(C)Cc2ccccc2)nc1Cl (stereo not given),71.9%,63.3%,80.6%,53%,87.4%,86.8%,46.8%,86.1%,82%,58.7%
CCCCOC(=O)c1cc(O)c(O)c(O)c1,75%,83.6%,62.7%,31.7%,73%,75%,70.5%,122%,36.5%,30.7%
COc1ccc([C@H]2c3[nH]c4ccccc4c3C[C@H]3C(=O)N(CCCCCCC(=O)NO)CC(=O)N23)cc1,31.4%,66.8%,46.5%,43.8%,43.5%,22.1%,43.9%,-4.1% (active),13.3%,12.1%
COc1cccc(NC(=O)OC(C)C)c1,136%,94.7%,98.6%,82.1%,100%,101%,86.4%,92.7%,3.14% (active),99%
COC(=O)c1ccc2c(c1)nc(-c1cc3ccccc3[nH]c1=O)n2-c1cc(C(C)(C)C)[nH]n1,55.9%,85.6%,57.3%,29.1%,113%,78.5%,67.9%,59.6%,30.3%,18.1%
N/C(=N\OC(=O)c1ccccc1)C(C(=O)NOC(=O)c1ccccc1)C1CCCCC1 (stereo not given),121%,66.8%,89.1%,-50.5% (active),92.6%,25.6%,-55.3% (active),86.2%,30%,55.9%
COc1cc(/C=C/c2cc(/C=C/c3ccc(O)c(OC)c3)n(C(=O)c3ccccc3Br)n2)ccc1O,-0.325% (active),30.6%,14.2%,23.9%,65%,25.1%,-34.8% (active),56.4%,3.52% (active),-6.53% (active)
O=C(Nc1ccc(-n2ccc3c(NC(=O)c4ccccc4)nccc32)cc1)c1ccc(N2CCOCC2)c(C(F)(F)F)c1,21%,65.6%,41.8%,0.765% (active),27.6%,32.5%,25.6%,68.9%,26.9%,30.5%
O=C(Nc1cccc(-n2ccc3c(NC(=O)c4ccccc4)nccc32)c1)c1ccc(N2CCOCC2)c(C(F)(F)F)c1,13.4%,45.5%,34%,5% (active),6.82% (active),24.2%,14.8%,21.9%,15.7%,17.4%
Cc1ccc2c(C)c3c(ccc4ccccc43)c[n+]2c1,98.4%,44.1%,26.3%,45.9%,111%,91.7%,75.9%,89.7%,57.1%,61.3%
